# PubChem BioAssay (NCATS)
# Records with an inconclusive call do not appear. Unmarked numbers belong to inactive results. The source made the active and inactive calls. The call rests on the fitted dose curve; in most records, active means well fitted inhibition curve with a large enough effect in the repeat runs; inconclusive means weak or mixed curves; inactive means flat fitted curve, though single readings scatter.
# Biological target: Cytochrome P450 2D6 (Homo sapiens) (UniProt P10635)
# Assay: Cytochrome P450 family 2 subfamily D member 6 (CYP2D6) small molecule antagonists: luciferase biochemical (cell-free) qHTS assay (AID 1645840); further: nearly all actives have a fitted effect of over 55% in size
# Conditions: P450-Glo CYP2D6 enzyme, luciferin luminescence, 1 h; series mostly up to 57.4 µM; activity change, negative = inhibition: at the top concentration
# In short: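 P450-Glo luminescent screen: recombinant CYP2D6 enzyme–proluciferin substrate mix preincubated with compound 10 min at room temperature, then NADPH regeneration added for 1 h at room temperature. Detection reagent added for 20 min; luciferin light read as relative luminescence units.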
# On the % scale 0 is the no-effect control and ±100 the full control effect; potency means the concentration at half of the fitted maximal effect.
# Cytochrome P450 2D6 (Homo sapiens), sequence (P10635 whole entry, looked up): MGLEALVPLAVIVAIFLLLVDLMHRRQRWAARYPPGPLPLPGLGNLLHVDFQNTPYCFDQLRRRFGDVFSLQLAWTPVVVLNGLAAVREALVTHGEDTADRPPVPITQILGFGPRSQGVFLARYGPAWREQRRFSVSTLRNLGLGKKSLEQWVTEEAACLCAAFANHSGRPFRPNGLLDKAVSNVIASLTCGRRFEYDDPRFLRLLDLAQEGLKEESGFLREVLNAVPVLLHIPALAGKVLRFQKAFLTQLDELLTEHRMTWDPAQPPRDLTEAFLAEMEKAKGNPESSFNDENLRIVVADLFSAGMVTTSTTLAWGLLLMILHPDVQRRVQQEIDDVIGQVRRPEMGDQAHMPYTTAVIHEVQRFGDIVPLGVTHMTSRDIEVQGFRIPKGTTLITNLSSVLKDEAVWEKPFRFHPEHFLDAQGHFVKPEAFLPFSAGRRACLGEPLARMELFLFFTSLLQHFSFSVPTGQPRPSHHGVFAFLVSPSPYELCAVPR
Compound,"activity change, negative = inhibition",Potency
C=Cc1ccccc1,-0.332%,
CN(C)CCOc1cc(NS(=O)(=O)c2c(Cl)cc(C(F)(F)F)cc2Cl)ccc1Cl,,16.9 µM (active)
COC(C)=O,8.99%,
CCCc1cc(C)n(C)c(=O)c1CN(C)C(=O)c1cc(-c2ccc(N3CCN(C(C)C)CC3)nc2)cc2c1cnn2C(C)C,1.37%,
COc1cc(NC(=O)c2cc(C3CC3)on2)c(OC)cc1Cl,,2.39 µM (active)
O=C(OCCO)c1ccccc1O,7.48%,
C=CS(=O)(=O)O,7.23%,
Nc1nc2c(cnn2CCCc2ccc(O)cc2)c2nc(-c3ccco3)nn12,-3.53%,
O=C1C(c2[nH]c3ccc(S(=O)(=O)O)cc3c2O)=Nc2ccc(S(=O)(=O)O)cc21,-24.5%,
Nc1c(CC(=O)O)cccc1C(=O)c1ccccc1,6.08%,
CC1(S(=O)(=O)O)CC(=O)c2ccccc2C1=O (centres undefined),,8.49 µM (active)
O=[N+]([O-])c1ccc(Oc2ccc(N=C=S)cc2)cc1,3.33%,
O=C(Nc1ccc(C(F)(F)F)cn1)N1CCN(c2ncccc2C(F)(F)F)CC1,-12.3%,
C=CC(=O)N1CCCC(n2nc(-c3ccc(Oc4ccccc4)cc3)c3c(N)ncnc32)C1 (centres undefined),,19 µM (active)
CNc1cccc(CCOc2ccc3c(c2)CN(CC(F)(F)F)C(=O)[C@H](CC(=O)O)C3)n1,0.746%,
CCC(=O)Oc1ccc2c(c1)CC[C@@H]1[C@@H]2CC[C@]2(C)[C@@H](OC(=O)CC)CC[C@@H]12,-14%,
O=P(O)(O)OC(CO)CO,9.01%,
CCCCCCCCCC(=O)O,4.27%,
CCOc1ccc(CCNC(=O)c2cc3sc(Cl)cc3n2C)cc1OCC,-19%,
Cc1cc2occ(CN(C)CCN(C)Cc3cn(-c4cccc(C(F)(F)F)c4)c4ccccc34)c(=O)c2cc1C,,4.77 µM (active)

Compound,"activity change, negative = inhibition",Potency
CCCCCCCCCCCCCCCC(=O)OC/C=C(C)/C=C/C=C(C)/C=C/C1=C(C)CCCC1(C)C,5.17%,
COc1ccnc(CS(=O)c2nc3cc(OC(F)F)ccc3[nH]2)c1OC (centres undefined),-24.7%,
CCC(=O)O,1.85%,
COc1ccc(S(=O)(=O)Nc2c(C)cc(C)cc2C)cc1,2.68%,
Cc1c(O)cc2c(c1C)O[C@](C)(CCC[C@H](C)CCC[C@H](C)CCCC(C)C)CC2,0.782%,
Cc1c(Cl)cccc1S(=O)(=O)Nc1nc(NCCc2ccccc2)nc2c1CN(Cc1ccccc1)CC2,,4.77 µM (active)
N#C/C(=C1\Nc2ccccc2S1)c1ccnc(NCCc2cccnc2)n1,,8.49 µM (active)
COc1ccc(Sc2ccc(NC(=O)c3ccccc3Cl)cc2C#N)cc1,-5.31%,
O=S(=O)(O)Oc1ccc(C(c2ccc(OS(=O)(=O)O)cc2)c2ccccn2)cc1,0.705%,
CCOc1ccc(S(=O)(=O)N2CCCCCC2)c2ccccc12,-23.6%,
CN(C)C(=O)Nc1cccc(-c2ccc(N(C)C)cc2)c1,,21.3 µM (active)
COC[C@H](c1ccc(C(F)(F)F)cc1)N1CCN(C2(C)CCN(C(=O)c3c(C)ncnc3C)CC2)C[C@H]1C,,16.9 µM (active)
COC(=O)c1cc(Br)cnc1N1CCC(NC2CCCCC2)C(O)C1 (centres undefined),,0.019 µM (active)
FC(F)(F)c1ccccc1-c1cc(C(F)(F)F)c2nc(C3=NOC4(CCCCC4)C3)[nH]c2c1,18.9%,
CN1CC(O)c2cc(N=NC(N)=O)c(O)cc21 (centres undefined),-3.39%,
CCCCC(=O)O,-3.25%,
CCCC(CCC)C(N)=O,2.67%,
CCOC(=O)[C@H](CCc1ccccc1)N[C@H]1CCCN2CCC[C@@H](C(=O)O)N2C1=O,-0.997%,
O=C(NCCO)c1cccc(-c2cc(Nc3ccc(OC(F)(F)F)cc3)ncn2)c1,,23.9 µM (active)
